Inconclusive results are not listed. Where a call stands in place of a potency, no number is given. A number with no mark means an inactive call. Active and inactive are the calls of the source. Calls follow the shape of the dose curve; as a rule, active = well fitted inhibition curve with a large enough effect; inconclusive = small, poorly fitted or top-dose-only effect; inactive = flat fitted curve, though single readings scatter. *1 amine or outer side, *2 acyl side, *3 side chain or, on linkers, in order; H or OH if unused. Where a SMILES comes first, the peptide text is derived from it. [ ]: non-standard residue; d: D form. X13 = O=C(C(CC(O)CO)O[*:1])[*:2]; NMeV = CN[CH](C(=O)O)C(C)C; NMeA = CN[CH](C)C(=O)O; βAla = NCCC(=O)O

This experiment can be described thus: P-glycoprotein substrates identified in KB-8-5-11 adenocarcinoma cell line, qHTS therapeutic library screen (AID 1346987). Also: nearly all actives have a fitted effect of over 65% in size. The settings on record: KB-8-5-11 (P-gp overexpressing) viability, CellTiter-Glo, 72 h; series mostly up to 44.5 µM. The method, boiled down:
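In this qHTS, P-gp-rich KB-8-5-11 cells received library compounds across a concentration range. Viability was quantified by luminescence after 72 h at 37 degree C.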
Turning to `CNc1nc(Cc2ccccc2)nc2c1CCNC[C@@H]2C`, the Potency result is “inactive”. In the case of `C/C=C1/[C@H](O[C@@H]2O[C@H](CO)[C@@H](O)[C@H](O)[C@H]2O)OC=C(C(=O)OC)[C@H]1CC(=O)OCCc1ccc(O)c(O)c1`, the Potency result is “inactive”.

In the case of `O=C(CC1CC(c2ccc(F)cc2F)=NO1)N1CCOCC1` (stereo not drawn), the Potency entry is “inactive”. For `COc1cc(O)cc(C)c1C(=O)OC1C(CO)OC(n2ccc(=O)[nH]c2=O)C1OC(C)=O` (stereo not drawn), the Potency result was “inactive”.

For the molecule `O=C(OC[C@H]1O[C@@H](Oc2ccccc2CO)[C@H](O)[C@@H](O)[C@@H]1O)c1ccccc1`, the Potency entry is “inactive”. With `C=C1CC[C@@]2(OC1)O[C@H]1CC3C4CC=C5C[C@@H](O[C@@H]6O[C@@H](C)[C@H](O)[C@@H](O)[C@H]6O)C[C@@H](O[C@@H]6O[C@H](C)[C@H](O)[C@H](O)[C@H]6O[C@@H]6O[C@@H](C)[C@H](O)[C@@H](O)[C@H]6O)[C@]5(C)C4CC[C@]3(C)[C@H]1[C@@H]2C` (stereo partly drawn), the activity change, negative = cytotoxicity was 5.67% [at 9.29 µM]. With `OC[C@@]1(O)CO[C@@H](OC[C@H]2O[C@@H](Oc3ccccc3)[C@H](O)[C@@H](O)[C@@H]2O)[C@@H]1O`, the Potency entry is “inactive”.

Consider `COC(=O)C1=CO[C@@H](O[C@@H]2O[C@H](CO)[C@@H](O)[C@H](O)[C@H]2O)[C@@H]2C(C)CC(=O)[C@]12O` (stereo partly drawn), for which the Potency entry was “inactive”. With `C[C@@H]1O[C@@H](O[C@H]2[C@@H]3C=CO[C@@H](O[C@@H]4O[C@H](CO)[C@@H](O)[C@H](O)[C@H]4O)[C@@H]3[C@@]3(CO)O[C@@H]23)[C@H](O)[C@H](O)[C@H]1OC(=O)/C=C/c1ccc(O)cc1`, the Potency result is “inactive”. The same measure, in the same setting: in the case of `CC1(C)C=Cc2c(ccc3c2[N+]([O-])=C2C3(O)CC34NC(=O)C5(CCCN5C3=O)CC4C2(C)C)O1` (stereo not drawn) it was “inactive”. With `CC1=CCC(O)C2(C)CCC3C(C)C(=O)OC3C12` (stereo not drawn), the Potency entry is “inactive”. Consider `C=C1CCC2C(C)(C)CC(=O)CC2(C)C1CCC(C)CCO` (stereo not drawn), for which the Potency result was “inactive”. With `O=[N+]([O-])c1cc(Cl)ccc1S(=O)(=O)N1CCN(Cc2ccccc2)CC1`, the Potency entry was “inactive”. With `CC1CCC2(NC1)OC1C(O)C3C4CCC5CC(O[C@@H]6O[C@H](CO)[C@@H](O)[C@H](O)[C@H]6O[C@@H]6O[C@@H](C)[C@H](O)[C@@H](O)[C@H]6O)CCC5(C)C4CCC3(C)C1C2C` (stereo partly drawn), the Potency result was “inactive”. In the case of `CC(=O)O[C@@H]1C(O)C[C@@]2(C)C(CC[C@@H](C)C23Cc2c(O)cc4c(c2O3)CNC4=O)C1(C)C` (stereo partly drawn), the Potency entry was “inactive”. `C/C=C/C=C/C(O)=C1/C(=O)[C@]2(C)C3/C(=C(O)/C=C/C=C/C)C(=O)C4(C)C1[C@]1(C)O[C@@]4(O)[C@@]3(C)O[C@@]12O`: the Potency entry is “inactive”. Same read-out and setting: in the case of `C/C(=C\CCC(C)(C)O)CCO[C@@H]1O[C@H](CO[C@@H]2O[C@@H](C)[C@H](O)[C@@H](O)[C@H]2O)[C@@H](O)[C@H](O)[C@H]1O` it was “inactive”. Still for that read-out and setting: as for `CC1(C(=O)O)CCCC2(C)C3CCC4CC3(CCC12)CC4C(=O)O` (stereo not drawn), the entry is “inactive”.

On to `CC1(C)CC2C3=CCC4[C@@]5(C)CC[C@H](OC6OCC(O)C(OC7OC(CO)C(O)C(O)C7O)C6O)C(C)(C)C5CC[C@@]4(C)[C@]3(C)C[C@H](O)[C@@]2(CO)[C@H](OC(=O)c2ccccc2)C1` (stereo partly drawn), for which the activity change, negative = cytotoxicity was -4.21% [at 9.29 µM]. As to `COC1OC(O)C2(CCC3(O2)C(C)CC2OC(=O)C4(C)CCCC3(C)C24)C1O` (stereo not drawn), the Potency entry was “inactive”. Consider `O=C(/C=C/c1ccc(O)c(O)c1)OC[C@H]1O[C@@H](OC2CCCCC2O)[C@H](O)[C@@H](O)[C@@H]1O` (stereo partly drawn), for which the Potency result is “inactive”. As to `CCC(C)C1NC(=O)C2CCCN2C(=O)C(CC(O)CO)OC(=O)CCNC(=O)C(C)N(C)C(=O)C(C(C)C)N(C)C1=O` (stereo not drawn) (cyclo([X13]PI[NMeV][NMeA][βAla]); configuration not given here), the Potency entry was “inactive”.

Take `O=C(OC[C@H]1O[C@H](O[C@H]2CO[C@H](CO)[C@@H](O)[C@@H]2O)[C@H](O)[C@@H](O)[C@H]1O)c1ccccc1`: the Potency entry is “inactive”. Regarding `CC1CCC2C(C(=O)O)=CC3(O)CC(C)(C)CC123` (stereo not drawn), the Potency result is “inactive”.

`Cc1c(NC(=O)N2CCOCC2)ccc2c1c1ccccc1n2C(C)C`: the Potency entry was “inactive”. Consider `C/C(=C/CO)CC[C@H]1[C@]2(C)C[C@H](O)CC(C)(C)[C@H]2CC[C@]1(C)O`, for which the Potency result was “inactive”.

In the case of `CC1(C)CC[C@]2(C(=O)O[C@@H]3O[C@H](CO)[C@@H](O)[C@H](O)[C@H]3O)CC[C@]3(C)C(=CCC4[C@@]5(C)C[C@H](O)[C@H](O[C@@H]6OC[C@@H](O)[C@H](O)[C@H]6O)[C@@](C)(CO)C5CC[C@]43C)C2C1` (stereo partly drawn), the outcome was “inactive [at 9.29 µM]”. In the case of `C=C1Cc2c(Cl)cc3[nH]c4c5c3c2[C@@]2(O)[C@@H]1C[C@@H]2C(C)(C)O[C@H]5C1CC[C@@]2(O)[C@@]35O[C@@H]3[C@H]3OC(C)(C)[C@H]3O[C@H]5CC[C@]2(C)[C@@]41C` (stereo partly drawn), the Potency result is “inactive”.

These data come from PubChem BioAssay (NCATS).
